The structures appear in SMILES notation. The panel holds about 83,000 compounds, 20% with a hit somewhere; the sample as a whole holds those more often.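 Compound tested at a single concentration for 48 hours in 96-well plates; a percent growth value below 10 was scored as active.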 Unmarked numbers belong to inactive results. Active and inactive are the calls of the source.

Experimental findings from PubChem BioAssay (NCI) are described below.

The assay deals with MDA-MB-468 breast. As to the kind of experiment: NCI-60 one-dose screen, 48 h (100 = growth as untreated, 0 = no growth, -100 = all killed). The conditions noted are these: 10 µM unless noted.
For `COc1cc2nc(-c3ccc(C(F)(F)F)cc3)cc(OCCCN3CCOCC3)c2cc1OC`, the growth was 49.4%.

Take `N=C(N)c1ccc(-c2ccc(-c3ccc(Cl)cc3Cl)s2)nc1`: the growth was -13.7% (active).

On to `C=CCn1c(SCC(=O)Nc2cccc(C(=O)/C=C/c3ccccc3Cl)c2)nc2ccccc2c1=O`, for which the growth was 98.1%.

For `CCOC(=O)c1c2c(n3ccc(NC(=O)CCN(CC)CC)cc13)C(=O)c1ncccc1C2=O`, the growth is 81.7%.

For `Clc1ccc2c(c1)N(C1CCCN(Cc3ccccc3)C1)c1ccccc1S2` (stereo not given), the growth is 29.5%.

As to `C=C(C)[C@@H]1CC[C@]2(C)[C@H](CC=C3[C@@H]4CC(C)(C)CC[C@]4(CO)CC[C@]32C)[C@@]1(C)CCCN`, the growth was -56.3% (active).

Consider `C/C(=N\Nc1cc(C)c2cc(C)ccc2n1)c1ccccn1`, for which the growth was -69% (active).

In the case of `C[C@H](CCC[C@H](C)OS(=O)(=O)c1ccccc1)OS(=O)(=O)c1ccccc1`, the growth is 110%.

Turning to `O=C(Nc1cccc(-n2cc(-c3ccncc3)c(-c3cc(O)cc(Cl)c3)n2)c1)Nc1ccc(Cl)c(C(F)(F)F)c1`, the growth was 5.22% (active).

For `Nc1c(C(=O)Nc2cccc3cnccc23)sc2nc3c(cc12)C(=O)CCC3`, the growth is 47.9%.

With `COc1cccc(/C=N/Nc2nc3ccccc3s2)c1OC`, the growth is 80.3%.

As to `COc1ccc(/C(=C\c2cc(OC)c(OC)c(OC)c2)C(=O)Nc2nc3ccc(Cl)cc3s2)cc1`, the growth was 96.4%.

For the compound `CN1CCN(c2ccc(Nc3nc(NCCNS(=O)(=O)c4ccc5ccccc5c4)c4sccc4n3)cc2)CC1`, the growth is 2.8% (active).

Regarding `Clc1ccc2c(NCCCCNc3nc(N4CCCCC4)nc4ccccc34)ccnc2c1`, the growth was 7.06% (active).

In the case of `CCCCCCCCn1ccc2cc(NC(=O)Cn3cc(CN4CCOCC4)nn3)ccc21`, the growth was 88.2%.

In the case of `COc1nc2c(cc1S(=O)(=O)c1ccccc1)CCc1c-2cnn1-c1cccc(Cl)c1`, the growth was 60%.

For `O=c1c2sc3ncccc3c2nnn1-c1ccccc1`, the growth was 104%.

In the case of `C=C1c2nc3ccccc3n2C=C(c2ccc(Cl)cc2)N1Cc1ccc(OC)cc1`, the growth is 80.8%.

`O=C(c1ccccc1)c1ccc(N2C(=O)C3C4c5ccccc5C(/C=C/C(=O)c5ccccn5)(c5ccccc54)C3C2=O)cc1` (stereo not given): the growth was 21.9%.

On to `CC(=O)OC[C@]12CC[C@H]3[C@@H](C[C@H]4O[C@]45CC=CC(=O)[C@]35C)[C@]1(O)CC[C@@]2(O)[C@@](C)(O)C1CC(C)=C(C)C(=O)O1` (stereo not given in full), for which the growth was -52.8% (active).

Regarding `C[C@]1(O)CC(=O)[C@]2(O)C3=C(C=C[C@]2(O)C1)C(=O)c1c(O)cccc1C3=O`, the growth was -57.5% (active).

Consider `O=C(Nc1ccc(Nc2ncccn2)cc1)NC1C=c2ccccc2=CC1` (stereo not given), for which the growth is 110%.

Consider `c1ccc(-c2ccc3ccccc3c2)cc1`, for which the growth is 91.8%.

As for `CN1CCCC1c1cccnc1` (stereo not given), the growth is 97.1%.

`CN(CCCN(C)CCC1CCCCC1)CCC1CCCCC1`: the growth is -76.1% (active).

`COc1ccc(CNC(=O)[C@H](O)[C@@H](N)Cc2ccccc2)cc1`: the growth is 106%.

For `CCOC(=O)Nc1ccc2nc(-c3cscn3)[nH]c2c1`, the growth is -2.03% (active).

For the compound `Nc1nc2c([nH]1)c1[nH]c3ccccc3c1c1[nH]c3ccccc3c21`, the growth is -57.2% (active).

Regarding `COc1cc(CNC(=O)CCCC/C=C/C(C)C)ccc1OCc1cn(-c2ccc([N+](=O)[O-])cc2)nn1`, the growth was 77.4%.

On to `Cc1ccc(-c2nc(N3CCNCC3)c3oc(-c4ccccc4)nc3n2)cc1`, for which the growth is -31.4% (active).

As to `COc1ccc2cc(C(=O)N3CCC([C@@H](C)C(=O)NCc4ccc5c(c4)OCO5)CC3)[nH]c2c1`, the growth is 41.1% [50 µM].

Consider `COc1cc(C(=O)C[n+]2ccccc2)ccc1OC(C)=O`, for which the growth is 101%.

Regarding `O=C(CCCCCCNC(=O)C(O)(O)C(F)(F)F)Nc1ncc(-c2ccccc2)s1`, the growth was -25% (active).

For the compound `O=[N+]([O-])c1ccc(O)cc1Br`, the growth was 106%.

Regarding `CNC(=O)c1cc(-c2ccc(NC(=S)Nc3cc(C(F)(F)F)cc(C(F)(F)F)c3)cc2)nc2cccnc12`, the growth is -8.04% (active).

For the compound `CCOC(=O)/C(=C/c1c(-c2ccccc2)[nH]c2ccccc12)C(=O)c1ccc(Cl)cc1`, the growth was 19.8%.

`CC1CN(Cc2ccccc2)C(=O)NC1=O` (stereo not given): the growth was 111%.

Take `CN1CCN(Cc2ccc(NC(=O)c3cncc(C#Cc4cnc5ccc(OCCCS(C)(=O)=O)nn45)c3)cc2C(F)(F)F)CC1`: the growth is -61.6% (active).

`Clc1nc(Cl)c2ncn(-c3ccccc3)c2n1`: the growth was 3.71% (active).

Consider `COc1ccc(-n2c(C)nc3c(c(C)nn3-c3ccccc3)c2=O)cc1`, for which the growth is -15.7% (active).
